Records with an inconclusive call do not appear. Calls of active or inactive are those of the source.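 How the source made its calls, unless noted: active means inhibition above 54%, about 3 SD of non-fluorescent compounds; inactive means the rest.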
Legend:
[1] = rapamycin-like changes in RPL19A-GFP expression – cell-based, S. cerevisiae, multiplex flow cytometry, primary screen (AID 1862; in the data active means percent of DMSO control GFP below about 86%;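 further: lower values mimic rapamycin by blocking the RPL19A rise seen in DMSO cells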); conditions: S. cerevisiae RPL19A-GFP strain, flow cytometry fluorescence, 3 h; at 10 µM; stronger effect = lower value
[2] = TOR pathway GLN3 branch reporter MEP2-GFP changes – S. cerevisiae, multiplex flow cytometry, primary screen (AID 1867;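 active means GFP response, as percent of the DMSO control, above the screen-wide mean plus 3 SD, about 139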;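 further: median GFP channel fluorescence of barcode-gated MEP2-GFP cells measured by flow cytometry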); conditions: S. cerevisiae MEP2-GFP strain, 3 h, at 10 µM, stronger effect = higher value, 100% means same as DMSO wells
[3] = TOR pathway RTG branch CIT2 reporter changes – S. cerevisiae, GFP fusion, multiplex flow cytometry, primary screen (AID 1870;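 active means percent response above a set limit, the screen-wide mean plus 3 SD, cut at about 130% in these data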;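 further: barcoded CIT2-GFP strain pooled with four other GFP strains with rapamycin as positive control; median GFP fluorescence per well over plate mean of DMSO wells so 100% = DMSO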); conditions: S. cerevisiae CIT2-GFP expression, 3 h, at 10 µM, stronger effect = higher value
[4] = TOR pathway LAP4-GFP level changes – S. cerevisiae, multiplex flow cytometry, primary screen (AID 1873;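 active means GFP signal, as percent of the solvent control, above the screen mean plus 3 SD, about 149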); conditions: S. cerevisiae LAP4-GFP expression, 3 h, at 10 µM, stronger effect = higher value
[5] = yeast AGP1-GFP level changes, GLN3 branch – cell-based, multiplex flow cytometry, S. cerevisiae, primary screen (AID 1887;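 active means GFP signal above the screen-wide mean plus 3 SD, that is over about 124.5% of the solvent control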;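 further: AGP1-GFP fusion strain of S. cerevisiae within a five-strain barcoded multiplex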); conditions: 3 h, at 10 µM, stronger effect = higher value
[6] = reduced mouse 2C T cell binding to pMHC/ICAM-1 vesicles – MLPCN validation set, flow cytometry, LFA-1/ICAM-1 modulator project, pilot screen (AID 2523;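 active means response below a set limit, under 55% cells CD8-positive and vesicle-bound, and CD8 cells' 90th-percentile brightness under 279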;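 on vesicle binding response: mean PE anti-B7-1 fluorescence of CD8+ cells relative to row control; 100% = QL9-loaded vesicles with DMSO vehicle in the same plate row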); conditions: 2C mouse CD8+ T cells, at 7 µM, stronger effect = lower value; double positive events: measured here: CD8+/vesicle+ event percentage
[7] = molecular target: Integrin beta-1 (Homo sapiens) + Integrin alpha-4 (Homo sapiens) (UniProt P13612+P05556); test: alpha4beta1 integrin LIBS antibody binding reduction – U937 cells, HUTS-21 mAb, flow cytometry, validation set, VLA-4 allosteric modulator project, pilot screen (AID 2674;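 active means inhibition above 50%, about 3 SD of the validation set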;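 further: antibody binding induced by the VLA-4 ligand LDV present at three times its Kd; 0% = LDV ligand with antibody and no compound and 100% = antibody without LDV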); conditions: HUTS-21 LIBS mAb binding, at 6.7 µM, stronger effect = higher value, binding induced by LDV ligand
[8] = calorie-restriction mimetic ROS inhibitors, yeast – validation compound set, pilot screen (AID 2706;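 active means superoxide response below 65% of plate, a cut near 3 SD across the whole screen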;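 further: yeast exposed to compound for one week at 30 degrees C before staining; 100% = mean of all compound wells on the same plate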); conditions: S. cerevisiae aging, superoxide DHE fluorescence; at 10 µM; stronger effect = lower value
[9] = molecular target: Beta-adrenergic receptor kinase 1 (Homo sapiens) (UniProt P25098); test: GRK2 binders displacing RNA aptamer, biochemical, validation, human GRK2, bead flow cytometry (AID 488806;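 active means aptamer binding inhibition above 30%, about 3 SD of noise from non-fluorescent compounds; inactive means inhibition at or below 30%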); conditions: bead-bound GRK2, FAM-aptamer displacement, at 10 µM, stronger effect = higher value
[10] = molecular target: Beta-2 adrenergic receptor (Homo sapiens) (UniProt P07550); test: agonist-induced loss of surface beta2AR – cell-based, FAP fluorogen, flow cytometry, validation set, pilot screen (AID 504459;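 active means percent response above 42, roughly 3 SD of non-fluorescent test compounds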;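 further: agonist-driven loss of surface beta2AR via internalization measured by FAP dye flow cytometry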); conditions: Am2.2-beta2AR cells, at 10 µM, stronger effect = higher value
[11] = molecular target: AP-2 complex subunit beta (Homo sapiens) (UniProt P63010); test: beta-arrestin/AP2 interaction blockers – biochemical, validation set, GST-AP2 beads, flow cytometry, pilot screen (AID 504541); conditions: FITC arrestin peptide, at 10 µM, stronger effect = higher value, AP2 beta2 appendage fragment, R879A mutant;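 further: AP2 carries R879A mutation and is captured from E. coli lysate; bead-bound FITC arrestin peptide fluorescence measuring arrestin peptide binding to AP2; 0% = DMSO wells and 100% = excess unlabeled arrestin peptide control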
[12] = cytosolic pH regulators acting via V-ATPase – S. cerevisiae, pHLuorin, HTS validation (AID 504600; in the data active means response above about 15%;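 further: plate controls were DMSO for no effect and reference compound for full effect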); conditions: V-ATPase proton transport, at 10 µM, stronger effect = higher value
[13] = tested on: anti-desmoglein-3 scFv antibody binding to human DSG3; test: blockers of pathogenic pemphigus antibody–desmoglein-3 binding – biochemical, validation compound set, bead-based, flow cytometry, pilot screen (AID 588368;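 active means binding below the plate cutoff, the plate median minus 3 SD, with a reading above zero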;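 further: signal is the median channel fluorescence of bead-bound GFP antibody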); conditions: Protein G beads, DSG3-Fc, scFv-GFP binding, at 10 µM, stronger effect = lower value
[14] = Nile Red efflux blockade in pump-expressing yeast – validation compound set, multiplex, phenotypic, pilot screen (AID 588506;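 active means efflux inhibition above 0.42, the validation set average plus 4 SD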;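 further: Nile Red retained in cells so higher fluorescence means more efflux inhibition; 0 = negative control wells and 1 = enniatin B 25 µM full block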); conditions: S. cerevisiae pump-expressing triplex, Nile Red efflux flow cytometry; at 10 µM; stronger effect = higher value; the pumps come from Candida albicans
[15] = molecular target: ATP-binding cassette sub-family B member 6 (Homo sapiens) (UniProt Q9NP58); test: blockers of ABCB6-driven porphyrin uptake – K562-ABCB6 cells, flow cytometry, validation set, pilot screen (AID 588550;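 active means inhibition above the screen-wide mean plus 3 SD, about 51%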;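 further: 0% = DMSO wells and 100% = benzethonium chloride 70 µM positive control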); conditions: K562-ABCB6 porphyrin accumulation, 1 h, at 10 µM, stronger effect = higher value
[16] = AML differentiation inducers, ER-HoxA9 marrow cells – cell-based, GFP/MAC1 double positive, flow cytometry, validation set, primary screen (AID 588685;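 active means differentiation response of at least 50%, scaled between solvent and reference control, from cells with both markers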;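 further: compound exposure lasts four days before antibody staining and flow analysis; 0% = DMSO wells and 100% = 5 µM fulvestrant positive control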); conditions: stronger effect = higher value, normalized: vehicle 0, fulvestrant 100

Beta-2 adrenergic receptor (Homo sapiens), sequence (P07550 whole entry, looked up, the tested form may be a part): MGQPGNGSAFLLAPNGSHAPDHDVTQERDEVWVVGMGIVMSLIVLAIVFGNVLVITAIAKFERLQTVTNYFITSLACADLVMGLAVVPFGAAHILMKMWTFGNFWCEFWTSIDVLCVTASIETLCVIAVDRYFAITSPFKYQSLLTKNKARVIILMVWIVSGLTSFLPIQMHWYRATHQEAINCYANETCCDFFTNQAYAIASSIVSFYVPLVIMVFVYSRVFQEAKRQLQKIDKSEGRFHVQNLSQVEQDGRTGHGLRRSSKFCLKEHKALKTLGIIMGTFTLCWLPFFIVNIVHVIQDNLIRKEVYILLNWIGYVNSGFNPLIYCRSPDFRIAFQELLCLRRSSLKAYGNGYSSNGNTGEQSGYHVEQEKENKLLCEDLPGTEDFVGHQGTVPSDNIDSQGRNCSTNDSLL
Integrin beta-1 (Homo sapiens) + Integrin alpha-4 (Homo sapiens), sequence (P05556 whole entry, looked up): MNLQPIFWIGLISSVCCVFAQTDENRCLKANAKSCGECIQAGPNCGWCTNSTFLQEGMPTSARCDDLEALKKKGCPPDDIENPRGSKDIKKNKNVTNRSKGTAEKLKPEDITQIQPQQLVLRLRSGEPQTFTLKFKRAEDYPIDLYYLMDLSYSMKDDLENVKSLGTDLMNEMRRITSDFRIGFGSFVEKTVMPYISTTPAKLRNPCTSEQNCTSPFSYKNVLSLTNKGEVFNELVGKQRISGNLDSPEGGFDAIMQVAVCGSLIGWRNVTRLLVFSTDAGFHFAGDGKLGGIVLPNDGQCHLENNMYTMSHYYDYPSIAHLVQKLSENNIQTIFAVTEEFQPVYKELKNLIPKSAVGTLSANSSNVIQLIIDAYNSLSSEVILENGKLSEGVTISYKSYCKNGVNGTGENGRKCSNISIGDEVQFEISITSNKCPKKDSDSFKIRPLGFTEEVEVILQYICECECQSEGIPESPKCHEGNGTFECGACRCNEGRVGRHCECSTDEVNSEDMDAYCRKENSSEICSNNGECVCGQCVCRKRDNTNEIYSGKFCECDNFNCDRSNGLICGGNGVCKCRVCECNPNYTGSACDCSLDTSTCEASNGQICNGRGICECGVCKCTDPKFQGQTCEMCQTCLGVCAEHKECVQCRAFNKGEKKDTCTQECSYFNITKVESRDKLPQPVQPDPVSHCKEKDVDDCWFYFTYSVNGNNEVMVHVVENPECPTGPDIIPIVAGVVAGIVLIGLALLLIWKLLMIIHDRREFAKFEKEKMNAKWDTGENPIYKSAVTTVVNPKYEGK
Integrin beta-1 (Homo sapiens) + Integrin alpha-4 (Homo sapiens), sequence (P13612 whole entry, looked up): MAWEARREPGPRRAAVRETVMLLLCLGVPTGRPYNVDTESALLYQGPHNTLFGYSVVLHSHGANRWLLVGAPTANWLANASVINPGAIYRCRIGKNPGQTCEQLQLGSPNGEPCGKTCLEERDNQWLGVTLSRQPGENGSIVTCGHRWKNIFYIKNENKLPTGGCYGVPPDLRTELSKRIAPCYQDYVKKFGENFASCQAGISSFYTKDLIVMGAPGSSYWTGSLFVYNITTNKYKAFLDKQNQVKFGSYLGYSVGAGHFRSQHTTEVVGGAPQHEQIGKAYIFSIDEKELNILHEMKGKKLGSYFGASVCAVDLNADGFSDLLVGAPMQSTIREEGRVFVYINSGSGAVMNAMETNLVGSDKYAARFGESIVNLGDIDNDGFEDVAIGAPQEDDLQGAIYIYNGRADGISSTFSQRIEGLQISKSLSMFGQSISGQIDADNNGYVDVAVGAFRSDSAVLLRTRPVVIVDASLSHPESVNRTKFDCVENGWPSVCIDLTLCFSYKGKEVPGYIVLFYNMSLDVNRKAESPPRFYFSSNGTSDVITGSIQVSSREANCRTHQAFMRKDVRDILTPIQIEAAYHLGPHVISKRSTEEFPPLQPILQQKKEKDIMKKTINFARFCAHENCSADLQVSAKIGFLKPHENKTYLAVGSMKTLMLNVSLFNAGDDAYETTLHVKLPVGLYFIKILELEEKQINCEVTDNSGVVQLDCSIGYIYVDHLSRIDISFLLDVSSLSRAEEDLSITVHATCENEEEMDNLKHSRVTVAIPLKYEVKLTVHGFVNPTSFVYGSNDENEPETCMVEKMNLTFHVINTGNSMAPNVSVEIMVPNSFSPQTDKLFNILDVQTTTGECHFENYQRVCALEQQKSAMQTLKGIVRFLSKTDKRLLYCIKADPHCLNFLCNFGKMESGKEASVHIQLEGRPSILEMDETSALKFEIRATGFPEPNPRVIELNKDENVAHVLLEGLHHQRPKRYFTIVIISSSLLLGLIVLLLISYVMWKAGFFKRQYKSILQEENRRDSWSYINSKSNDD
Beta-adrenergic receptor kinase 1 (Homo sapiens), sequence (P25098 whole entry, looked up): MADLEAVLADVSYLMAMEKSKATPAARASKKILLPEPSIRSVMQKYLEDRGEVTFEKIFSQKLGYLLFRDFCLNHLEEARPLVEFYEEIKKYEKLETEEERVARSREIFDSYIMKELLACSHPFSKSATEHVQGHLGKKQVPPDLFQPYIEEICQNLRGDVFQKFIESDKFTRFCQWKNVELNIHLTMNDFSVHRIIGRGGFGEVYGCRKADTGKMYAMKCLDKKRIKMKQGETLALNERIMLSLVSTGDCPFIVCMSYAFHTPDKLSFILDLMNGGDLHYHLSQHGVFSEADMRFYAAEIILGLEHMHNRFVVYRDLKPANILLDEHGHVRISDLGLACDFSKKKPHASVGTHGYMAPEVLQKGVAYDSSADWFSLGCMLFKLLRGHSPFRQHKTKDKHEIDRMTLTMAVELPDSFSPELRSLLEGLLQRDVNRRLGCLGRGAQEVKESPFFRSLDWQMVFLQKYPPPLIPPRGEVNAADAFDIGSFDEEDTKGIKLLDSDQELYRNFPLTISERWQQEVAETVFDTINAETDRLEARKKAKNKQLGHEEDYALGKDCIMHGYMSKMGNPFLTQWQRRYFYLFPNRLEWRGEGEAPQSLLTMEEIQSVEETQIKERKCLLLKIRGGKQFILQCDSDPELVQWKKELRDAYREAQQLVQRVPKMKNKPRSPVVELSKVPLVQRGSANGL
AP-2 complex subunit beta (Homo sapiens), sequence (P63010 whole entry, looked up, the tested form may be a part, one chain of several): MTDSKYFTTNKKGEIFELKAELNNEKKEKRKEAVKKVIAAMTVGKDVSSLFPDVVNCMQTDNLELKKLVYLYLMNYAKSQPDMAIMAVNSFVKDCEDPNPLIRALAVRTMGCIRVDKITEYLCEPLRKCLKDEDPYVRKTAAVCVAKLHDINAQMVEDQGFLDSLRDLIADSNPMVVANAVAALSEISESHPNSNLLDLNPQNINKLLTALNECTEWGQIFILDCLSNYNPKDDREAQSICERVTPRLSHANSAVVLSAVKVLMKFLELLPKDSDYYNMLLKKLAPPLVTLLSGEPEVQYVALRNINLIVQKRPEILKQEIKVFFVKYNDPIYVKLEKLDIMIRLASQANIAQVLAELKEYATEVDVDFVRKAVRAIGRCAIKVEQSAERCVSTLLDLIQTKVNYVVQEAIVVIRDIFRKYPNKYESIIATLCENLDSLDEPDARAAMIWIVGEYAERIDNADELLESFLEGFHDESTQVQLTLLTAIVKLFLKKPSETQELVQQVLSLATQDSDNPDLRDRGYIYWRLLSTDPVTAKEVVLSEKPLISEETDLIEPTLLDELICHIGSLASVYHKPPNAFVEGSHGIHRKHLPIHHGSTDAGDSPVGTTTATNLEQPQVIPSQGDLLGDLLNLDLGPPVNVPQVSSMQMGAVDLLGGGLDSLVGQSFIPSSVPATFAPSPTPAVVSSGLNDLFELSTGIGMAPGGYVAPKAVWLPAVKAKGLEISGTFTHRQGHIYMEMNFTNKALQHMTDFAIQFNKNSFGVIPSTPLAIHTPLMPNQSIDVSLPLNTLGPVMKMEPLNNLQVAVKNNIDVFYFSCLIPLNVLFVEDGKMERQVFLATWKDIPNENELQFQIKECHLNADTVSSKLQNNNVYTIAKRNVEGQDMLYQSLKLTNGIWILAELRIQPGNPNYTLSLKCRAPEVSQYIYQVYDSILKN
ATP-binding cassette sub-family B member 6 (Homo sapiens), sequence (Q9NP58 whole entry, looked up): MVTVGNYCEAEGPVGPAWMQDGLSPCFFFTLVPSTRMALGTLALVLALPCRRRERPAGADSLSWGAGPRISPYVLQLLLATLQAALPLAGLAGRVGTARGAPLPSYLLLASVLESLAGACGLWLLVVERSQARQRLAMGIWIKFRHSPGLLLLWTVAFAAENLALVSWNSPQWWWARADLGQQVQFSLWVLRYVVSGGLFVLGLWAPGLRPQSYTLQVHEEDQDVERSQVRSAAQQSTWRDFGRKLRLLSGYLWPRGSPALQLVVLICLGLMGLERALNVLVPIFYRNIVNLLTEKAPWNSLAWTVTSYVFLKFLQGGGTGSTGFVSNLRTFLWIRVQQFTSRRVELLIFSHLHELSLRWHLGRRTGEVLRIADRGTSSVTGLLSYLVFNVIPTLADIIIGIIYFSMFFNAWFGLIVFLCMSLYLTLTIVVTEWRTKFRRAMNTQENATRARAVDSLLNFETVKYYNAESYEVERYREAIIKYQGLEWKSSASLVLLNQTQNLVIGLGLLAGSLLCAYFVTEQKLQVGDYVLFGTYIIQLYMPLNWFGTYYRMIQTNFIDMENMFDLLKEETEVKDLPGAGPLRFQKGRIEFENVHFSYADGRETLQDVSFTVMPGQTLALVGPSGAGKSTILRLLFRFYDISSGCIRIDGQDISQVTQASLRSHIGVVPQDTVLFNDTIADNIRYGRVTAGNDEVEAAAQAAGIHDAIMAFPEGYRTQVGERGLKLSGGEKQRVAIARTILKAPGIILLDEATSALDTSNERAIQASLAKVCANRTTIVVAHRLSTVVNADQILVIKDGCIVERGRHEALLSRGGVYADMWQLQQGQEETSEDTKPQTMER

CCOC(=O)c1cccc(P(C)(C)=O)c1
inactive: percent of DMSO control GFP [1] 103% | GFP response vs DMSO [2] 97.2% | percent response of DMSO control [3] 114% | GFP response vs DMSO [4] 90.1% | GFP response, % of DMSO [5] 104% | vesicle binding response [6] 67.6% | inhibition [7] 5.77% | superoxide response (% of plate) [8] 109% | aptamer binding inhibition [9] 3% | response [10] -6.13% | inhibition [11] -7.26% | response [12] -2.31% | binding (% of control) [13] 95.8% | efflux inhibition (fraction of control) [14] -0.04 | inhibition [15] -7% | differentiation response [16] 6.11%
62%: double positive events [6]

Nc1cc(-c2ccncc2)c[nH]c1=O
inactive: percent of DMSO control GFP [1] 103% | GFP response vs DMSO [2] 103% | percent response of DMSO control [3] 112% | GFP response vs DMSO [4] 102% | GFP response, % of DMSO [5] 105% | vesicle binding response [6] 184% | inhibition [7] -11.8% | superoxide response (% of plate) [8] 82.5% | aptamer binding inhibition [9] -6% | response [10] 8.85% | inhibition [11] -8.58% | response [12] -0.06% | binding (% of control) [13] 105% | efflux inhibition (fraction of control) [14] 0.015 | inhibition [15] -6% | differentiation response [16] -4.57%
63.1%: double positive events [6]

CCCCNc1ccc(C(=O)OCCN(C)C)cc1
63.6%: double positive events [6]
inactive: percent of DMSO control GFP [1] 101% | GFP response vs DMSO [2] 109% | percent response of DMSO control [3] 98.9% | GFP response vs DMSO [4] 103% | GFP response, % of DMSO [5] 97.3% | vesicle binding response [6] 212% | inhibition [7] 5.77% | superoxide response (% of plate) [8] 106% | aptamer binding inhibition [9] -1% | response [10] -12.7% | inhibition [11] 5.38% | response [12] -3.28% | binding (% of control) [13] 101% | efflux inhibition (fraction of control) [14] -0.01 | inhibition [15] 15% | differentiation response [16] 19.8%

O=C(NC(=S)Nc1nc(-c2ccccc2)cs1)c1ccco1
55.7%: double positive events [6]
inactive: percent of DMSO control GFP [1] 90.9% | GFP response vs DMSO [2] 132% | percent response of DMSO control [3] 102% | GFP response vs DMSO [4] 85.3% | GFP response, % of DMSO [5] 87.3% | vesicle binding response [6] 164% | inhibition [7] 1.61% | superoxide response (% of plate) [8] 110% | aptamer binding inhibition [9] 3% | response [10] -23.9% | inhibition [11] 16.9% | response [12] -1.38% | binding (% of control) [13] 102% | efflux inhibition (fraction of control) [14] 0.12 | inhibition [15] 7% | differentiation response [16] 5.73%

CCn1ccnc1CN(C)Cc1cn(-c2cccc(C)c2)nc1-c1cccc(F)c1
inactive: percent of DMSO control GFP [1] 104% | GFP response vs DMSO [2] 95.6% | percent response of DMSO control [3] 108% | GFP response vs DMSO [4] 92.6% | GFP response, % of DMSO [5] 104% | vesicle binding response [6] 145% | inhibition [7] -7.79% | superoxide response (% of plate) [8] 102% | aptamer binding inhibition [9] 4% | response [10] -10.5% | inhibition [11] -10.8% | response [12] 3.23% | binding (% of control) [13] 105% | efflux inhibition (fraction of control) [14] 0.11 | inhibition [15] 21% | differentiation response [16] -14.8%
63.6%: double positive events [6]

Cc1onc(-c2c(Cl)cccc2Cl)c1C(=O)NC1C(=O)N2C1SC(C)(C)C2C(=O)O (stereo not given)
59.6%: double positive events [6]
inactive: percent of DMSO control GFP [1] 99.7% | GFP response vs DMSO [2] 103% | percent response of DMSO control [3] 100% | GFP response vs DMSO [4] 117% | GFP response, % of DMSO [5] 113% | vesicle binding response [6] 207% | inhibition [7] -6.23% | superoxide response (% of plate) [8] 83.9% | aptamer binding inhibition [9] 0% | response [10] -26.4% | inhibition [11] 5.02% | response [12] -4.49% | binding (% of control) [13] 103% | efflux inhibition (fraction of control) [14] 0 | inhibition [15] 3% | differentiation response [16] -12.9%

Cc1ccc2[nH]c3c(=O)n(CCc4cnc[nH]4)cnc3c2c1
65.2%: double positive events [6]
inactive: percent of DMSO control GFP [1] 96.4% | GFP response vs DMSO [2] 99.7% | percent response of DMSO control [3] 105% | GFP response vs DMSO [4] 97% | GFP response, % of DMSO [5] 103% | vesicle binding response [6] 172% | inhibition [7] -17.2% | superoxide response (% of plate) [8] 93.1% | aptamer binding inhibition [9] 0% | response [10] -13.6% | inhibition [11] -15.4% | response [12] 1.97% | binding (% of control) [13] 103% | efflux inhibition (fraction of control) [14] -0.58 | inhibition [15] 10% | differentiation response [16] -14.8%

C=C(C)[C@@H]1CC=C(CN2CCC(N3CCC(C(=O)N4CCCC4)CC3)CC2)CC1
60.1%: double positive events [6]
inactive: percent of DMSO control GFP [1] 105% | GFP response vs DMSO [2] 91.9% | percent response of DMSO control [3] 120% | GFP response vs DMSO [4] 92% | GFP response, % of DMSO [5] 101% | vesicle binding response [6] 292% | inhibition [7] 1.62% | superoxide response (% of plate) [8] 92.9% | aptamer binding inhibition [9] -18% | response [10] -3.2% | inhibition [11] -12.5% | response [12] 1.83% | binding (% of control) [13] 130% | efflux inhibition (fraction of control) [14] 0.08 | inhibition [15] -18% | differentiation response [16] 6.11%

Oc1[nH]c2ccccc2c1C1=NCCCC1
63.2%: double positive events [6]
inactive: percent of DMSO control GFP [1] 102% | GFP response vs DMSO [2] 105% | percent response of DMSO control [3] 96% | GFP response vs DMSO [4] 99.4% | GFP response, % of DMSO [5] 106% | vesicle binding response [6] 161% | inhibition [7] -3.18% | superoxide response (% of plate) [8] 84.9% | aptamer binding inhibition [9] 8% | response [10] 17.8% | inhibition [11] -15.4% | response [12] 1.51% | binding (% of control) [13] 102% | efflux inhibition (fraction of control) [14] -0.12 | inhibition [15] 11% | differentiation response [16] 0%

CCOC(=O)c1ccc(N2C(=O)C(CC(=O)NC)N(CCc3ccc(OC)c(OC)c3)C2=S)cc1 (stereo not given)
59.4%: double positive events [6]
inactive: percent of DMSO control GFP [1] 103% | GFP response vs DMSO [2] 99.9% | percent response of DMSO control [3] 101% | GFP response vs DMSO [4] 104% | GFP response, % of DMSO [5] 98.8% | vesicle binding response [6] 248% | inhibition [7] 6.85% | superoxide response (% of plate) [8] 113% | aptamer binding inhibition [9] 5% | response [10] 5.49% | inhibition [11] -11.1% | response [12] 0.17% | binding (% of control) [13] 103% | efflux inhibition (fraction of control) [14] 0.26 | inhibition [15] 4% | differentiation response [16] -1.12%

From PubChem BioAssay
